Measurements: ChEMBL document CHEMBL3988442, “University of Dundee, Small-Polar-MMV Screening Library” (2021)
For some assays here: Measured potencies and affinities stand elsewhere.

Tests used:
Parameters in all cases: scale not given: direction of the effect not stated beside the values
[1] = target: Protein translocase subunit SecA (Escherichia coli (strain K12)) (UniProt P10408); experiment: Assay to Identify E. coli SecA ATPase Inhibitors; assay type: functional; conditions: 30 µM
[2] = target: T1, Ubiquitin-activating enzyme e1, putative (Leishmania donovani (strain BPK282A1)) (UniProt E9BSI1); experiment: Leishmania donovani Ubiquitin Activating Enzyme (LdE1); assay type: functional; conditions: 30 µM
T1 sequence (whole entry): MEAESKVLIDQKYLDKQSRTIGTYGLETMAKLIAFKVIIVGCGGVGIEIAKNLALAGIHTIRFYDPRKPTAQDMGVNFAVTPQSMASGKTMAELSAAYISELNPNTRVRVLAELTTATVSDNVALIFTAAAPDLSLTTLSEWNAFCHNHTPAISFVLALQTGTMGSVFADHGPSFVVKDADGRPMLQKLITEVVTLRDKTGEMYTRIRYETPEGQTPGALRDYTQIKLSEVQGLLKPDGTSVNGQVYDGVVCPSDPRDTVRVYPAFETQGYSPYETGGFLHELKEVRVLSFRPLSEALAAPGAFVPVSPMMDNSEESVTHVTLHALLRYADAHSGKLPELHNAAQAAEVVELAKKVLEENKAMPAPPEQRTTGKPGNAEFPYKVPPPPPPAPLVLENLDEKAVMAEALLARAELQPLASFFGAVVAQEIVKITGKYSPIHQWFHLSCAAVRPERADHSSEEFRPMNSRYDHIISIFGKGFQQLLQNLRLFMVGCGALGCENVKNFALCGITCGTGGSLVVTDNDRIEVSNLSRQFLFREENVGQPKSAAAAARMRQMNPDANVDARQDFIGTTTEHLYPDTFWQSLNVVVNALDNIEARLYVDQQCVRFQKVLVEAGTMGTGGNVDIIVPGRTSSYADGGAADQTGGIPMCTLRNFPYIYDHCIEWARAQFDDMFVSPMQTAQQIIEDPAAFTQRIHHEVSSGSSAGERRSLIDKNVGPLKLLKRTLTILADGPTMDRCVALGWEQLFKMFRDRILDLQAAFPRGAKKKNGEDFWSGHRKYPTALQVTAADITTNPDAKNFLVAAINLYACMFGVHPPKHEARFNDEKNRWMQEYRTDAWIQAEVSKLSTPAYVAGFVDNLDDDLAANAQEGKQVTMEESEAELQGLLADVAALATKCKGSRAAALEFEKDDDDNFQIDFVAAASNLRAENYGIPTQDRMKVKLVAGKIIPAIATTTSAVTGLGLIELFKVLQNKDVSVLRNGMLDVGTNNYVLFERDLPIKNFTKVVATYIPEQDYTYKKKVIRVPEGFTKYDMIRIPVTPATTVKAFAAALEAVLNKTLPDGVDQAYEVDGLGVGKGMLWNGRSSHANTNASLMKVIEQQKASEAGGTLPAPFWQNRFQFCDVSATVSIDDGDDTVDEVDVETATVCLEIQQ

[3] = target: Sialic acid-binding Ig-like lectin 9 (Homo sapiens) (UniProt Q9Y336); experiment: Hs-Siglec9 ALPHAscreen SOP 20170721; conditions: 10 µM
[4] = test system: Trypanosoma cruzi; experiment: Trypanosoma cruzi phosphomannomutase and mannose-1-phosphate guanylyltransferase assay; assay type: functional; conditions: 10 µM
[5] = target: T2, Arginase-2, mitochondrial (Homo sapiens) (UniProt P78540); experiment: in vitro enzyme assay to detect the production of urea directly proportional to the activity of Arginase II; assay type: functional; conditions: 33.3 µM; further: in the data most compounds retested in dose-response had high values
T2 sequence (whole entry): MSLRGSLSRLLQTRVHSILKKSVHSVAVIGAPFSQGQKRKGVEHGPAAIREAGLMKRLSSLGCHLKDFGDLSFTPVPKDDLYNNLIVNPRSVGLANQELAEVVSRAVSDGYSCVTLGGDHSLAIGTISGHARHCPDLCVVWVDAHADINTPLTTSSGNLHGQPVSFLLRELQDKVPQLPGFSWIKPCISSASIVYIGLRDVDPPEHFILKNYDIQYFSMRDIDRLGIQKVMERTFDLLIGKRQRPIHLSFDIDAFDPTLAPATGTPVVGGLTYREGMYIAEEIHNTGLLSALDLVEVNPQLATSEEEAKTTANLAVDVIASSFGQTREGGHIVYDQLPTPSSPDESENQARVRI

[6] = target: T3, Proteasome subunit beta (Trypanosoma cruzi) (UniProt O96673); experiment: Trypanosoma cruzi proteasome chymotrypsin-like activity (TcProtChymo) assay.; further: in the data most compounds retested in dose-response had high values; assay type: functional; conditions: 9.37 µM
T3 sequence (whole entry): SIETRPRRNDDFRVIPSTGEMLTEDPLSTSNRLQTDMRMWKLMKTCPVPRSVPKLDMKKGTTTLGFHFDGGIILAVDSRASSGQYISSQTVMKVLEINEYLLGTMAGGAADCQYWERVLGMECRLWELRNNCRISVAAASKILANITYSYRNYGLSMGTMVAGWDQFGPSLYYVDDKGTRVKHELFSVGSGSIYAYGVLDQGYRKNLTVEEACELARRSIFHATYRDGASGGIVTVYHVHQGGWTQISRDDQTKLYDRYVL

[7] = species: Homo sapiens; experiment: To identify inhibition of the IFN signalling (Jak-Stat) pathway via expression of an eGFP reporter gene under the control of an IFN-stimulated response element (ISRE) containing MxA promoter.; assay type: functional; conditions: 30 µM
[8] = target: T4, Tyrosyl-tRNA synthetase, putative (Trypanosoma cruzi (strain CL Brener)) (UniProt Q4DSP6); experiment: Trypanosoma cruzi tyrosyl tRNA synthetase (TcYRS) _High Tyrosine SOP; assay type: functional; conditions: 30 µM; further: in the data most compounds retested in dose-response had high values
T4 sequence (whole entry): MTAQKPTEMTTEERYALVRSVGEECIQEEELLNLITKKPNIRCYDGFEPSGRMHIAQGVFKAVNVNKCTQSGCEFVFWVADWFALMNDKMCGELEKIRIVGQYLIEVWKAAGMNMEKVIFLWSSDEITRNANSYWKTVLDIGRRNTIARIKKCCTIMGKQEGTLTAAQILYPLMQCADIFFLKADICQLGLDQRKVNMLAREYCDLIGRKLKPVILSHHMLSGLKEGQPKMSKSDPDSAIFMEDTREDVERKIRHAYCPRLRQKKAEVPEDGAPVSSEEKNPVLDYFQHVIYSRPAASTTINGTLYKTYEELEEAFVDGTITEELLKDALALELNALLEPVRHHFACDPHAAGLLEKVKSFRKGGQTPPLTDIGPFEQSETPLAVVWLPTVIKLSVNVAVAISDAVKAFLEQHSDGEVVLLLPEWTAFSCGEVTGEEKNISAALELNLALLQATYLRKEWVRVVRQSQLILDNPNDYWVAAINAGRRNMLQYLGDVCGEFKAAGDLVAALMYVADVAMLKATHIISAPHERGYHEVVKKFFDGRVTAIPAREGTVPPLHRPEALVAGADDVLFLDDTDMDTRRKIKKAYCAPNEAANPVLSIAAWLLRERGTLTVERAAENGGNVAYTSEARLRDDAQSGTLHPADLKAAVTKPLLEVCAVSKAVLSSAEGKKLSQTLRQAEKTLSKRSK

[9] = target: T4, Tyrosyl-tRNA synthetase, putative (Trypanosoma cruzi (strain CL Brener)); experiment: Trypanosoma cruzi tyrosyl tRNA synthetase (TcYRS) SOP; assay type: functional; conditions: 30 µM
[10] = target: Chromo domain-containing protein 1 (Saccharomyces cerevisiae (strain ATCC 204508 / S288c) (Baker's yeast)) (UniProt P32657); experiment: ScCHD-1 Enzyme Inhibition Assay; assay type: functional; conditions: 30 µM; further: in the data most compounds retested in dose-response had high values
Chain of Chromo domain-containing protein 1 (Saccharomyces cerevisiae (strain ATCC 204508 / S288c) (Baker's yeast)) (P32657 whole entry, the tested form may be a part): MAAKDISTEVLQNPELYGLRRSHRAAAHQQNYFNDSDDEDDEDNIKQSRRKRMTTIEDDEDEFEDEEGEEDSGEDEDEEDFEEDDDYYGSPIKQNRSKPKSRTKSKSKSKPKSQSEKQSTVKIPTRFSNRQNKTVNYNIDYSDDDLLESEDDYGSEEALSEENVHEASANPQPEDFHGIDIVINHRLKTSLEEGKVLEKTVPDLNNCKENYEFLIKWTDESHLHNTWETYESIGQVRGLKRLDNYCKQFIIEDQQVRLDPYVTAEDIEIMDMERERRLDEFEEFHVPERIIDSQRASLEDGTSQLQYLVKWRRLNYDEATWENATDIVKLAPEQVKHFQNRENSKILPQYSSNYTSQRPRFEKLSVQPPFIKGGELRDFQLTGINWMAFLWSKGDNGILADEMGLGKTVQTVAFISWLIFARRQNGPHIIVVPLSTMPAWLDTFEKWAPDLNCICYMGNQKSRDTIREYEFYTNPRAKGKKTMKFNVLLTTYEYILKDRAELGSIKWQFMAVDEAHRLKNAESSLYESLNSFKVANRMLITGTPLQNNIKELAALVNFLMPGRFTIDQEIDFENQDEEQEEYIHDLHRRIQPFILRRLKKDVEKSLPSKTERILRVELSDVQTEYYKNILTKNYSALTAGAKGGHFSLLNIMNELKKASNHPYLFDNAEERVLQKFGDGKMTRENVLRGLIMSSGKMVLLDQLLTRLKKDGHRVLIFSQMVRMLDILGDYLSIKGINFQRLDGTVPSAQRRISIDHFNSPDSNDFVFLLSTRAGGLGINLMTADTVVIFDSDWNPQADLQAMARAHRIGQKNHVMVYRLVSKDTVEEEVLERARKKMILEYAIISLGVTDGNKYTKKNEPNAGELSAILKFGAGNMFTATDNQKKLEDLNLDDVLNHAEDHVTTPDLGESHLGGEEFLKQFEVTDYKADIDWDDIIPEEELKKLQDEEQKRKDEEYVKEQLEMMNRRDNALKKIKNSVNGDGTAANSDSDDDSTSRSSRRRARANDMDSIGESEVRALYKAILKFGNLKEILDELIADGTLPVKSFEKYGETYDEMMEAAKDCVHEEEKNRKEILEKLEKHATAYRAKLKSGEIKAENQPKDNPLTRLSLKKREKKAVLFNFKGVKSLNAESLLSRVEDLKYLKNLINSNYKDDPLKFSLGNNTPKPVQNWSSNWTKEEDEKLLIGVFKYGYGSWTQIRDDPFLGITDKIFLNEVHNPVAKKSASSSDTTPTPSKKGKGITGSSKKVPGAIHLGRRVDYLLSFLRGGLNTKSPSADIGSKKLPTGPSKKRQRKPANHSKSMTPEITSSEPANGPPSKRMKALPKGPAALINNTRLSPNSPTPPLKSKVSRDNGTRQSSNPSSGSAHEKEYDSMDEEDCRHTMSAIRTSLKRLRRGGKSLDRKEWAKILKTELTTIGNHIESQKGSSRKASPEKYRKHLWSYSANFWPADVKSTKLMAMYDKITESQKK

Chain of Sialic acid-binding Ig-like lectin 9 (Homo sapiens) (Q9Y336 whole entry): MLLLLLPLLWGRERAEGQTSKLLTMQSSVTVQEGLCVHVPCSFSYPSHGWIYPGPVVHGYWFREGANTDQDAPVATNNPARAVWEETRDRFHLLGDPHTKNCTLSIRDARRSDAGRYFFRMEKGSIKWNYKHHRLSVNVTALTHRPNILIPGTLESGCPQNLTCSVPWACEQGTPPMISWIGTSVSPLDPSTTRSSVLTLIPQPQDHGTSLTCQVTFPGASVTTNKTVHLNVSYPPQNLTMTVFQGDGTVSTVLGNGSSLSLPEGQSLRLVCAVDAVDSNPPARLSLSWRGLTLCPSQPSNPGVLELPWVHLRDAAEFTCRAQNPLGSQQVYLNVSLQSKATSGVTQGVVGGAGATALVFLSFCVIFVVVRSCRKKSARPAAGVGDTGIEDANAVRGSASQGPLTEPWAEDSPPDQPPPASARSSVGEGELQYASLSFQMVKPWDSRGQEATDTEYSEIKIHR
Chain of Protein translocase subunit SecA (Escherichia coli (strain K12)) (P10408 whole entry): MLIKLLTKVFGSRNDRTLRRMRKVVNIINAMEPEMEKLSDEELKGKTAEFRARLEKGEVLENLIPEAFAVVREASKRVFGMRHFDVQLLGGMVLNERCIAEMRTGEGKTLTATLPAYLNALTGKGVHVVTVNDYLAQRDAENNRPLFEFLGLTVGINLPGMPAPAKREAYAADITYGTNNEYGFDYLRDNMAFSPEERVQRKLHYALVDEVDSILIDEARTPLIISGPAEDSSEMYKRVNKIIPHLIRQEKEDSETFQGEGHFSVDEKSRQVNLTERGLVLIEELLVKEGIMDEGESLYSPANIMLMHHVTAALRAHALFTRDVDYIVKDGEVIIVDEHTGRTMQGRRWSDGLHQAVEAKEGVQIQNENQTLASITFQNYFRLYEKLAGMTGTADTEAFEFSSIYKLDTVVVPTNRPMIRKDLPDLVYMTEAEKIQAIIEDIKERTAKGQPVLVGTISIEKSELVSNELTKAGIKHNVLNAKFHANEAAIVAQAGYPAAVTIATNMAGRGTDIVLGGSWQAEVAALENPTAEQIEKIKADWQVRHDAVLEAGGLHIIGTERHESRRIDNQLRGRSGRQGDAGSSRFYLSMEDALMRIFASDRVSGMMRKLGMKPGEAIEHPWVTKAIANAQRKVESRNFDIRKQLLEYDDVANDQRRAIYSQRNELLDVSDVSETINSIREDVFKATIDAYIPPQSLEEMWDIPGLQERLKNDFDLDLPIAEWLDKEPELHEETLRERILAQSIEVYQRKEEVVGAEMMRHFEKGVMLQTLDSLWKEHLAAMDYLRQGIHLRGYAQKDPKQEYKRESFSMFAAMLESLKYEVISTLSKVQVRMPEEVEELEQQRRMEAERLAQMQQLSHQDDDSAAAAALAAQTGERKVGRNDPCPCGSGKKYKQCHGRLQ

Structure (SMILES) | Percent Effect [1] [%] | Percent Effect [2] [%] | Percent Effect [3] [%] | Percent Effect [4] [%] | Percent Effect [5] [%] | Percent Effect [6] [%] | Percent Effect [7] [%] | Percent Effect [8] [%] | Percent Effect [9] [%] | Percent Effect [10] [%]
CC(c1nc(C2CC2)no1)N1CCN(Cc2ccsc2)CC1 (stereo not given) | -4.58 | 2.56 | 2.79 | 1.97 | -1.64 | 3.67 | 3.35 | 4.31 | 8.43 | -5.15
CC[C@@H]1N(Cc2ccsc2)CCC[C@]12CCC(=O)N2CCOC | -4.26 | 19.5 | -1.28 | -3.19 | 4.11 | 10.9 | -2.54 | 7.73 | 7.5 | -3.65
O=C1CC(c2ccccc2)C2(CCN(Cc3ccccn3)CC2)N1 (stereo not given) | 0.295 | 22.1 | -3.53 | -5.25 | 3.2 | 8.33 | 18.5 | 7.73 | 15 | -9.1
O=C(NCC1CC1)C1=NOC2(CCN(S(=O)(=O)c3cccs3)C2)C1 (stereo not given) | -2.62 | -3.9 | 6.57 | -1.85 | -3.64 | 3.79 | -1.32 | -0.526 | -2.56 | 0.639
COc1ccc(-c2nc(CN3CCc4c(ncn4C)C3)cs2)cc1 | -0.999 | -12.8 | -13.6 | 3.66 | 0.41 | 13.4 | 18.6 | 18.7 | 22.9 | 4.88
Cc1nc(C)n(CC2CCCN2Cc2nc3ccccc3n2C)n1 (stereo not given) | -5.84 | 10.7 | 7.93 | 1.81 | 3.55 | 17.6 | 8.44 | 1.58 | 12.8 | -12.7
Cc1ncc(-c2ccnc(N3CCCCCC3)n2)c(-c2cccnc2)n1 | -0.407 | 10.7 | 0.168 | -8.03 | 3.1 | 8.74 | 21.1 | 1.58 | 12.8 | -11.6
Cc1cnn(CC2CN(CC(=O)N(C)c3nccs3)CCO2)c1 (stereo not given) | -4.67 | 8 | 4.67 | 0.201 | -2.66 | 9.75 | 13.5 | 4.74 | 10.3 | -8.81
O=C(NCc1cc(O)ncn1)C1COc2ccccc2C1 (stereo not given) | -3.59 | 10.8 | 17.9 | 3.59 | 12.9 | 13 | 9.77 | 5.85 | 17.1 | -2.86
Cc1cc(C)n(CC2CCCN2CCS(=O)(=O)c2ccccc2)n1 (stereo not given) | -0.665 | -7.69 | -1.27 | 0.845 | 9.43 | -2.47 | 18.7 | 1.44 | -1.21 | 1.56
CC(O)CN1CCC(CNCc2ccccc2Br)CC1 (stereo not given) | -0.126 | 10.3 | -8.9 | 11.4 | 1.23 | 10.2 | 8.18 | 4.31 | 20.5 | -5.01
